About 2,000 (36%) of roughly 5,500 compounds were called active. Roughly 18% stayed inconclusive and do not appear here. No stated cut-off is given here; in the data, active means normalized growth mostly below about 0.91 (no sharp cut-off); inconclusive means no clear call, values can overlap the other calls; inactive means mostly above about 0.92. Some of the results follow.
Assay: chemical genetic growth profiling, strain panel (AID 1159580);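 further: tested at 20 µM; growth read once vehicle control cultures reached saturation at 30 °C; 1 = growth at the plate median or of vehicle wells; lower values mean less growth of the strain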
Settings: growth OD
[1] = S. cerevisiae deletion strains, locus YAL013W, strain DEP1, active compounds read low
[2] = S. cerevisiae deletion strains, locus YBR229C, strain ROT2, active compounds read low
[3] = S. cerevisiae deletion strains, locus YDL101C, strain DUN1, active compounds read low
[4] = S. cerevisiae deletion strains, locus YDL134C, strain PPH21, active compounds read low
[5] = S. cerevisiae deletion strains, locus YDR150W, strain NUM1, active compounds read low
[6] = S. cerevisiae deletion strains, locus YEL061C, strain CIN8, active compounds read low
[7] = S. cerevisiae deletion strains, locus YGR078C, strain PAC10, active compounds read low
[8] = S. cerevisiae deletion strains, locus YHR030C, strain SLT2, active compounds read low
[9] = S. cerevisiae deletion strains, locus YHR087W, strain rtc3, active compounds read low
[10] = S. cerevisiae deletion strains, locus YJR043C, strain POL32, active compounds read low
[11] = S. cerevisiae deletion strains, locus YJR075W, strain HOC1, active compounds read low
[12] = S. cerevisiae deletion strains, locus YLR039C, strain RIC1, active compounds read low
[13] = S. cerevisiae deletion strains, locus YLR058C, strain SHM2 (second series), active compounds read low
[14] = S. cerevisiae deletion strains, locus YLR085C, strain ARP6, active compounds read low
[15] = S. cerevisiae deletion strains, locus YLR262C, strain YPT6, active compounds read low
[16] = S. cerevisiae deletion strains, locus YML094W, strain GIM5, active compounds read low
[17] = S. cerevisiae deletion strains, locus YMR219W, strain ESC1, active compounds read low
[18] = S. cerevisiae deletion strains, locus YMR263W, strain SAP30, active compounds read low
[19] = S. cerevisiae deletion strains, locus YNL153C, strain GIM3, active compounds read low
[20] = S. cerevisiae deletion strains, locus YNL298W, strain CLA4 (second series), active compounds read low
[21] = S. cerevisiae deletion strains, locus YNL322C, strain KRE1, active compounds read low
[22] = S. cerevisiae deletion strains, locus YNR030W, strain Alg12, active compounds read low
[23] = S. cerevisiae deletion strains, locus YOL006C, strain TOP1, active compounds read low
[24] = S. cerevisiae deletion strains, locus YPL055C, strain LGE1, active compounds read low
[25] = S. cerevisiae deletion strains, locus YPL241C, strain CIN2, active compounds read low
[26] = S. cerevisiae deletion strains, locus YPR135W, strain CTF4, active compounds read low
[27] = S. cerevisiae deletion strains, locus YKL190W, strain CNB1, active compounds read low
[28] = S. cerevisiae strains, strain wild type, active compounds read low

Measured: normalized growth

Cc1c(S(=O)(=O)c2ccc(Cl)cc2)cnc2cc(C(C)(C)C)nn12
inactive: [1] 1.01 | [2] 1.02 | [3] 1 | [4] 1.03 | [5] 0.987 | [6] 1.01 | [7] 1.01 | [8] 1.07 | [9] 1.01 | [10] 1.01 | [11] 1.01 | [12] 1.03 | [13] 1.01 | [14] 1.02 | [15] 1.03 | [16] 1.01 | [17] 1.01 | [18] 0.982 | S. cerevisiae deletion strains, locus YMR307W, strain GAS1, active compounds read low 0.945 | S. cerevisiae deletion strains, locus YNL128W, strain TEP1, active compounds read low 1.01 | [19] 1 | [20] 1.05 | [21] 1.01 | [22] 1.05 | [23] 1.06 | [24] 1.01 | [25] 0.996 | [26] 1.06

CC(C)(C)OC(=O)C(C)(C)S(=O)(=O)c1ccc(Cl)cc1
inactive: [1] 1.01 | [2] 0.983 | S. cerevisiae deletion strains, locus YCL061C, strain MRC1, active compounds read low 0.979 | [3] 0.977 | [4] 0.995 | [5] 0.992 | [6] 1 | [7] 0.992 | [8] 0.955 | [9] 1.01 | [11] 0.973 | [27] 0.994 | [12] 0.958 | [13] 1.01 | [14] 1.05 | [15] 0.927 | [16] 0.987 | [17] 0.995 | [18] 0.992 | [19] 0.98 | [20] 1.02 | [21] 0.984 | [22] 0.983 | [23] 1.01 | [24] 1.02 | [25] 1.01 | [26] 1.04 | [28] 1

O=[N+]([O-])c1ccc(S(=O)(=O)c2ccccc2)nc1S(=O)(=O)c1ccccc1
active: S. cerevisiae deletion strains, locus YAR019C, strain CDC15, active compounds read low 0.882 | S. cerevisiae deletion strains, locus YDL214C, strain PRR2, active compounds read low 0.393 | S. cerevisiae deletion strains, locus YDR477W, strain SNF1, active compounds read low 0.473 | S. cerevisiae deletion strains, locus YER123W, strain YCK3, active compounds read low 0.223 | S. cerevisiae deletion strains, locus YER133W, strain GLC7, active compounds read low 0.361 | S. cerevisiae deletion strains, locus YFR019W, strain FAB1, active compounds read low 0.62 | S. cerevisiae deletion strains, locus YGR040W, strain KSS1, active compounds read low 0.443 | S. cerevisiae deletion strains, locus YGR052W, strain FMP48, active compounds read low 0.353 | [8] 0.334 | S. cerevisiae deletion strains, locus YHR082C, strain KSP1, active compounds read low 0.364 | S. cerevisiae deletion strains, locus YHR205W, strain SCH9, active compounds read low 0.47 | S. cerevisiae deletion strains, locus YJL095W, strain BCK1, active compounds read low 0.401 | S. cerevisiae deletion strains, locus YJR066W, strain TOR1 (second series), active compounds read low 0.438 | S. cerevisiae deletion strains, locus YJR066W, strain TOR1, active compounds read low 0.299 | S. cerevisiae deletion strains, locus YKL193C, strain SDS22, active compounds read low 0.871 | S. cerevisiae deletion strains, locus YKL203C, strain TOR2, active compounds read low 0.555 | S. cerevisiae deletion strains, locus YLR113W, strain HOG1, active compounds read low 0.184 | S. cerevisiae deletion strains, locus YLR133W, strain CKI1, active compounds read low 0.691 | S. cerevisiae deletion strains, locus YML070W, strain DAK1, active compounds read low 0.433 | S. cerevisiae deletion strains, locus YMR277W, strain FCP1, active compounds read low 0.87 | S. cerevisiae deletion strains, locus YNL183C, strain NPR1, active compounds read low 0.178 | S. cerevisiae deletion strains, locus YOL078W, strain AVO1, active compounds read low 0.879 | S. cerevisiae deletion strains, locus YOL136C, strain PFK27, active compounds read low 0.533 | S. cerevisiae deletion strains, locus YOR119C, strain RIO1, active compounds read low 0.442 | S. cerevisiae deletion strains, locus YPL256C, strain CLN2, active compounds read low 0.293 | S. cerevisiae deletion strains, strain TSCII, active compounds read low 0.872
inactive: S. cerevisiae deletion strains, locus YBL105C, strain PKC1, active compounds read low 0.914 | S. cerevisiae deletion strains, locus YBR135W, strain CKS1, active compounds read low 0.903 | S. cerevisiae deletion strains, locus YBR136W, strain MEC1, active compounds read low 0.93 | S. cerevisiae deletion strains, locus YBR160W, strain CDC28, active compounds read low 0.915 | S. cerevisiae deletion strains, locus YDL017W, strain CDC7, active compounds read low 0.942 | S. cerevisiae deletion strains, locus YDL028C, strain MPS1, active compounds read low 0.972 | [3] 0.922 | S. cerevisiae deletion strains, locus YDL108W, strain KIN28, active compounds read low 0.94 | S. cerevisiae deletion strains, locus YDL132W, strain cdc53, active compounds read low 0.931 | S. cerevisiae deletion strains, locus YDR052C, strain DBF4, active compounds read low 0.942 | S. cerevisiae deletion strains, locus YDR054C, strain cdc34, active compounds read low 0.904 | S. cerevisiae deletion strains, locus YDR226W, strain ADK1, active compounds read low 0.904 | S. cerevisiae deletion strains, locus YFL009W, strain cdc4, active compounds read low 0.918 | S. cerevisiae deletion strains, locus YFL029C, strain CAK1, active compounds read low 0.885 | S. cerevisiae deletion strains, locus YFR003C, strain YPI1, active compounds read low 0.974 | S. cerevisiae deletion strains, locus YFR028C, strain CDC14, active compounds read low 0.893 | S. cerevisiae deletion strains, locus YGR092W, strain DBF2, active compounds read low 0.785 | S. cerevisiae deletion strains, locus YHR079C, strain IRE1, active compounds read low 0.88 | S. cerevisiae deletion strains, locus YIL147C, strain SLN1, active compounds read low 0.974 | S. cerevisiae deletion strains, locus YJR016C, strain ILV3, active compounds read low 0.936 | S. cerevisiae deletion strains, locus YKL048C, strain ELM1, active compounds read low 0.948 | S. cerevisiae deletion strains, locus YKL101W, strain HSL1, active compounds read low 0.777 | S. cerevisiae deletion strains, locus YLR403W, strain SFP1, active compounds read low 0.748 | S. cerevisiae deletion strains, locus YMR001C, strain CDC5, active compounds read low 0.896 | S. cerevisiae deletion strains, locus YMR205C, strain PFK2 (second series), active compounds read low 0.785 | S. cerevisiae deletion strains, locus YNL006W, strain LST8, active compounds read low 0.99 | S. cerevisiae deletion strains, locus YNL020C, strain ARK1, active compounds read low 0.874 | S. cerevisiae deletion strains, locus YNL161W, strain CBK1, active compounds read low 0.919 | S. cerevisiae deletion strains, locus YNL207W, strain RIO2, active compounds read low 0.916 | S. cerevisiae deletion strains, locus YNL222W, strain SSU72, active compounds read low 0.915 | S. cerevisiae deletion strains, locus YOR061W, strain CKA2, active compounds read low 0.879 | S. cerevisiae deletion strains, locus YOR231W, strain MKK1, active compounds read low 0.809 | S. cerevisiae deletion strains, locus YOR329C, strain SCD5, active compounds read low 0.973 | S. cerevisiae deletion strains, locus YPL153C, strain RAD53, active compounds read low 0.729 | S. cerevisiae deletion strains, locus YPL204W, strain HRR25, active compounds read low 0.706 | S. cerevisiae deletion strains, locus YPL209C, strain IPL1, active compounds read low 0.913 | S. cerevisiae deletion strains, locus YPR025C, strain CCL1, active compounds read low 0.911 | S. cerevisiae deletion strains, locus YPR106W, strain ISR1, active compounds read low 0.921 | S. cerevisiae deletion strains, locus YPR111W, strain DBF20, active compounds read low 0.909 | S. cerevisiae deletion strains, strain NNK1, active compounds read low 0.938

O=[N+]([O-])c1ccc(S(=O)(=O)c2ccc(Cl)cc2)cc1O
active: [1] 0.82 | [2] 0.766 | [3] 0.715 | [7] 0.81 | [9] 0.692 | [10] 0.832 | [11] 0.64 | [12] 0.723 | [13] 0.822 | [15] 0.639 | [17] 0.797 | [18] 0.814 | [19] 0.846 | [21] 0.86 | [24] 0.709
inactive: [4] 0.938 | [5] 0.811 | [6] 0.924 | [8] 0.954 | [27] 0.978 | [14] 0.947 | [16] 0.94 | [20] 0.915 | [22] 0.94 | [25] 0.934 | [26] 0.99 | [28] 0.952

Source: PubChem BioAssay AID1159580 (chemical genetic matrix, 2015)
